The sample as a whole holds a higher share of hits than the screen did.
GALK inh = blocks human galactokinase activity | hit rate 0.007% among 270,000 | Potency, µM (series often up to 57.5 µM), without a hit: at the top dose activity change, negative = inhibition, hits mostly inhibitors | Purified GALK, Kinase-Glo residual ATP luminescence | P51570 | AID 1868; note: % is set by controls: 0 for no effect and ±100 for the full control effect
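5 nM enzyme, 35 uM ATP, 100 uM galactose, 20 mM HEPES pH8.0, 5 mM MgCl2; 1 h RT; residual ATP by Kinase-Glo Plus luminescence, qHTS format.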
ClpP mod = qHTS Assay for Activators of ClpP; Potency, µM (highest dose often 57.5 µM), for the others: at the top dose activity change, negative = active; ATP-dependent Clp protease proteolytic subunit (Bacillus subtilis (strain 168)), P80244; purified B. subtilis ClpP, FRET peptide cleavage, 20 min; hit rate 1.9% among 340,000; active = well fitted falling curve with a large enough effect; inconclusive = small, poorly fitted or top-dose-only effect; inactive = no such curve, though single readings can be large or run the other way; note: the source files actives as falling curves though it sought activators and does not explain the sign; nearly all actives have a fitted effect of over 65% in size
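FRET quenching reversal measured ClpP activation: 10 microg/mL B. subtilis ClpP at pH 8 with the FRET-FV decapeptide, read at 430 nm after 320 nm excitation. The 20-min minus 0-min signal was scaled between DMSO/no-enzyme wells and ADEP (5.8 microM final).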
USP2a inh = blocks human ubiquitin-specific protease USP2a | Potency, µM (doses to about 38.3 µM), for the others: at the top dose activity change, negative = inhibition, most hits filed as inhibitors | USP2 core, Ub-CHOP2 coupled fluorogenic reporter, 485/531 | AID 463254 | O75604 | hit rate 0.01% among 330,000;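 note: plate controls were DMSO wells for no effect and full inhibition by NEM control for full effect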
Target sequence (O75604 whole entry, looked up): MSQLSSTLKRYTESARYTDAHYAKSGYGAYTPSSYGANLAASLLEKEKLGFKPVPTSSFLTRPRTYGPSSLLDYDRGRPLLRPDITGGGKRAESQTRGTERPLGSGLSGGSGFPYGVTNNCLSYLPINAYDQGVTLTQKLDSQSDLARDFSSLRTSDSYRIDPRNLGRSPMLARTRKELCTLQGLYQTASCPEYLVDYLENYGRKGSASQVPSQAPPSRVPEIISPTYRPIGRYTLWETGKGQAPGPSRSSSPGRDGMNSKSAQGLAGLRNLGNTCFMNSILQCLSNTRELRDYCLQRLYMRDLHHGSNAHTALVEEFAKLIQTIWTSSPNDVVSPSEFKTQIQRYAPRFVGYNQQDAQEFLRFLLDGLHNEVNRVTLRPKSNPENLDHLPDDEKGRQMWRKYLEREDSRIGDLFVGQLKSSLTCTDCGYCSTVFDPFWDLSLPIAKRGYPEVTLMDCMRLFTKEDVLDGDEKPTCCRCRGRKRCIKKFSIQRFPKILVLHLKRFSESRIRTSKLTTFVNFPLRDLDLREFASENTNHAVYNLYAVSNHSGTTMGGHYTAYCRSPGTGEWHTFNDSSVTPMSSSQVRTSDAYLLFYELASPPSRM
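USP2 core (10nM final) preincubated 30min RT with compound in 20mM Tris-HCl pH 8.0, 2mM CaCl2, 2mM beta-mercaptoethanol, 0.05% CHAPS; 25nM Ub-CHOP2 plus 25nM reporter substrate added, fluorescence (Ex485/Em531) read after 60min.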
Eya2 phos inh = Eya2 (human) phosphatase inhibition; O00167; recombinant Eya2, OMFP fluorescence dephosphorylation (OMFP is methylfluorescein phosphate); Potency, µM (highest dose often 76.9 µM), for the others: top-dose activity, negative = inhibition, usual class: inhibitors; hit rate 0.006% among 330,000; AID 488837; note: % is set by controls: 0 for no effect and ±100 for the full control effect
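Eya2 (0.2 uM) preincubated 10 min at ambient with compound, then OMFP substrate added at 50 uM; 10 min reaction in 50 mM HEPES pH 7.5, 50 mM NaCl, 5 uM MgCl2, 0.05% BSA, 1 mM DTT. Fluorescence read at Ex 485/Em 525 nm.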
The depositor's hits bear a star; ? = inconclusive; . = no result shown. Unless noted, calls come from the whole dose curve; as a rule, active = well fitted inhibition curve with a large enough effect; inconclusive = small, poorly fitted or top-dose-only effect, or effect the other way; inactive = flat fitted curve, though single readings scatter. Potency is the fitted concentration of half-maximal effect.

SMILES | GALK inh | ClpP mod | USP2a inh | Eya2 phos inh
CN(C)CCN=Cc1c(O)n(Cc2ccccc2)c(=O)c2ccccc12 | 0.1% | . | 0.9% | 13.9%
Cc1ccc(CC(CC(=O)O)C(=O)NCc2ccccc2)cc1 (stereo not given) | 1.1% | 15.8µM* | -9.7% | 6.7%
COc1cccc(N(C(=O)c2nc3nccc(C)n3n2)c2nc3ccccc3s2)c1 | -0.2% | . | 7.3% | 10.6%
Cc1cc(O)ccc1N/C=C(\C#N)c1nc2ccccc2o1 | -0.4% | 17.8µM* | 2.6% | -6.7%
S=c1[nH]nc(-c2cc3ccccc3o2)n1Cc1ccccc1 | -5.4% | 3.16µM* | 0.0% | 6.5%
Nc1ccc2nc(-c3cccs3)[nH]c2c1 | -0.2% | 10µM* | -0.5% | -14.8%
CC(C)NC(=O)/C(=C/c1ccco1)c1ccccc1 | -0.6% | -2.5% | 0.1% | -2.1%
O=C(NCCc1ccccn1)c1cc(-c2cccc3ccccc23)nc2ccccc12 | 0.3% | -27.1% | -0.3% | 5.3%
Cc1ccc(NS(=O)(=O)c2ccc(C(=O)OCC(=O)N3CCCCC3)cc2)cc1 | . | 0.5% | 0.1% | -14.6%
COc1cccc(OCC(O)CN2CC(C)CC(C)C2)c1 (stereo not given) | -0.9% | 0.5% | 5.1% | -12.6%
O=C1c2ccccc2NC(c2cccc(F)c2)N1Cc1ccccc1 (stereo not given) | . | 3.8% | 0.2% | -19.6%
Cc1cc(=O)oc2cc(OCC3CC(c4ccc(Br)cc4)=NO3)ccc12 (stereo not given) | . | 28.2µM* | 5.0% | 4.0%
COc1cccc(OC)c1C(=O)Nc1nnc(-c2cccs2)s1 | 2.6% | -25.4% | 1.6% | -1.0%
COc1ccc(N2CC(NC(=O)/C=C\c3ccc(OC)c(OC)c3)CC2=O)cc1 (stereo not given) | . | 31.6µM* | . | .
Cc1ccc(-c2cc(C(=O)N(C)CC(=O)Nc3ccccc3Br)c3ccccc3n2)o1 | . | 25.1µM* | -0.5% | 4.9%
CCOC(=O)c1ccccc1NC(=O)c1ccccc1NS(C)(=O)=O | 1.7% | 35.5µM* | 1.3% | -4.2%
COc1cccc(N2C(=O)C(O)=C(C(C)=O)C2c2ccc(OC)c(OC)c2)c1 (stereo not given) | -0.6% | 0.1% | 2.7% | -17.5%
COc1cccc(S(=O)(=O)Nc2ccc3c(c2)OCCO3)c1 | -0.3% | 14.1µM* | 1.6% | -3.6%
Cc1cc(=O)n2c(nc3ccccc32)[nH]1 | 2.0% | 14.1µM* | -1.9% | -6.5%
CC(C)(C)OC(=O)N1CCC[C@H]1c1nnc(SCc2c(F)cccc2Cl)o1 | 3.3% | 1.0% | 3.2% | 9.7%
COc1ccc(S(=O)(=O)Nc2ccccc2C(=O)Nc2nc(-c3ccc(F)cc3)cs2)cc1OC | -12.2% | 15.8µM* | -2.0% | 1.0%
Cc1ccc(CNC(=O)c2ccc(NC(=O)N3CCSc4ncccc43)cc2)cc1 | . | 4.0% | . | .
COc1ccc(NS(=O)(=O)c2cccc(C(=O)NNC(=O)c3cncc(Br)c3)c2)cc1 | . | 28.2µM* | 2.0% | -34.6%
CCCn1c(=O)c(Cc2ccccc2)c(O)c2ccccc21 | 8.6% | 28.2µM* | 2.1% | 1.5%
C=CCn1c(SCC(=O)NC(=O)NC)nnc1C1CCCCC1 | -1.5% | . | -1.6% | 7.4%
SMILES | GALK inh | ClpP mod | USP2a inh | Eya2 phos inh
Cc1ccccc1Cc1c(C)nc2c(C(=O)N3CCN(Cc4ccc5c(c4)OCO5)CC3)cnn2c1C | . | 31.6µM* | . | .
CCOC(=O)c1cc(C#N)c(N)nc1C | 5.0% | 22.4µM* | 1.7% | -9.5%
O=C(N/N=C/c1ccccc1O)c1cc[n+]([O-])cc1 | -0.6% | . | -0.7% | 3.9%
Cc1cc(=O)n2nc(-c3ccccc3)sc2n1 | 2.8% | ? | 1.0% | 9.4%
CCCn1c(CCC(=O)O)ccc1-c1ccccc1 | -1.0% | . | 1.5% | 15.8%
Cc1ccccc1-n1nc(CO)c(C(=O)NCC(c2ccccc2)c2ccccc2)n1 | . | -12.7% | . | .
COc1cc(OC)cc(-c2cc3nc4c(c(N5CCN(c6ncccn6)CC5)n3n2)CCCC4)c1 | 4.5% | 35.5µM* | 5.3% | -4.0%
COc1ccc(-c2ccc(-c3nnc(-c4cc(OC)ccc4OC)o3)cc2)cc1 | 2.3% | 15.8µM* | -0.9% | 15.6%
Cc1ccc(CNS(=O)(=O)c2c(C)nc3sc(C)cn3c2=O)cc1 | . | 28.2µM* | . | .
Cc1onc(-c2ccccc2)c1C(=O)NCc1ccc2c(c1)OCO2 | 8.2% | -0.1% | 2.9% | 29.1%
